# According to the supplement of paper PMC12340641:
# ± gives the standard deviation of the averaged measurements.
# Key:
# [1] = biological target: IKZF1 (dCK*-IKZF1 fusion in HEK293FT) (UniProt Q13422); assay: inhibition of IKZF1 HTRF signal (DMSO = 0%, pomalidomide 10 uM = 100%); higher = lower IKZF1 protein level; details: compound concentration: 5 uM, overnight (~20 h)
# In short: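 After overnight treatment at 37 °C with 5 μM compound in single wells, HEK293FT cells (2000/well, 384-well) stably expressing an IKZF1 fusion were lysed for 30 min at room temperature. A commercial HTRF total-IKZF1 antibody kit was incubated with the lysate overnight, and the time-resolved FRET ratio at 665/620 nm was corrected for background. Data are given as percent inhibition of IKZF1 signal relative, on each plate, to vehicle and a reference degrader, set at 0% and 100% respectively.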
# HEK293FT dCK*-only = assay: relative growth in counter assay (no AraC = 100%, AraC + DMSO = 0%); higher = more growth rescue independent of IKZF1; details: compound concentration: 5 uM; AraC concentration: 0.3 uM; overnight pretreatment + 4 days AraC
# In short: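 Counter assay in HEK293FT cells expressing dCK* alone (300/well, 384-well). Cells received 5 μM compound 2 h after seeding, then after overnight at 37 °C a nucleoside suicide substrate at 0.3 μM plus medium for 4 days. On day 5, Hoechst 33342-stained nuclei were counted by imaging. Relative growth was normalised per plate to wells without suicide substrate (100%) and substrate plus vehicle (0%).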
# HEK293FT dCK*-IKZF1 = assay: relative growth recovery (pomalidomide 10 uM = 100%, DMSO = 0%); higher = more growth rescue (IKZF1 fusion degradation); details: compound concentration: 5 uM; AraC concentration: 0.3 uM; overnight pretreatment + 4 days AraC
# In short: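 Means of duplicates from different days are given for growth recovery, normalised per plate against a reference degrader and vehicle. The reference degrader set the 100% level and vehicle the 0% level. HEK293FT cells stably expressing a deoxycytidine kinase–IKZF1 fusion (300/well, 384-well) received 5 μM compound 2 h after seeding and, after overnight at 37 °C, 0.3 μM of a nucleoside suicide substrate plus medium for 4 days. Nuclei stained with Hoechst 33342 were then counted by whole-well imaging on day 5.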
# Chain of IKZF1 (dCK*-IKZF1 fusion in HEK293FT) (Q13422 whole entry, looked up, the tested form may be a part): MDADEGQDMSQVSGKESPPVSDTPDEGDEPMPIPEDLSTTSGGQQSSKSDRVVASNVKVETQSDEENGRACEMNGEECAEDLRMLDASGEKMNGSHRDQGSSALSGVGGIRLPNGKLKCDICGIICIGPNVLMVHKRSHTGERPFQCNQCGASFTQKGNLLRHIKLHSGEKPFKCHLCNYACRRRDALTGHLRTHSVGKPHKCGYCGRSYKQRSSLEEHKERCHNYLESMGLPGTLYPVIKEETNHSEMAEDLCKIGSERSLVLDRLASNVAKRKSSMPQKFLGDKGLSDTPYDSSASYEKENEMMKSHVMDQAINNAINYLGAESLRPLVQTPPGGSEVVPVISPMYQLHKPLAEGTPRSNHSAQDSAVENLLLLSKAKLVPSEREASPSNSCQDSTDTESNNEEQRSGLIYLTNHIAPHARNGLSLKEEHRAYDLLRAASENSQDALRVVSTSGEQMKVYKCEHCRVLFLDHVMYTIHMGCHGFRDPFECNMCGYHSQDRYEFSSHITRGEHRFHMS
SMILES,inhibition of IKZF1 HTRF signal [1] [%],relative growth in counter assay (HEK293FT dCK*-only) [%],relative growth recovery (HEK293FT dCK*-IKZF1) [%]
Clc1ccc(C(OCCN2CCCCC2)c2ccccc2)cc1 (configuration not stated),-26.4,-4.94,-0.525
C[C@]12CC[C@H](O)C[C@H]1CC[C@@H]1[C@@H]2CC[C@]2(C)[C@@H](C3=CC(=O)OC3)CC[C@]12O [digitoxigenin],40.7,-34.6,-12.2
O=C1c2ccccc2C(=O)c2ccccc21 [anthraquinone],-34.9,0.57,-0.655
COc1cc2c(c(OC)c1OC)-c1ccc(OC)c(=O)cc1[C@@H](NC(C)=O)CC2,-16.1,-34.4,-11.6
CO[C@H]1C[C@H](O[C@H]2CC[C@@]3(C)[C@H](CC[C@@H]4[C@@H]3CC[C@]3(C)[C@@H](C5=CC(=O)OC5)[C@@H](OC(C)=O)C[C@]43O)C2)O[C@@H](C)[C@@H]1O [Oleandrin],45.9,-35,-12.7
CC[C@H]1CN2CCc3cc(OC)c(OC)cc3C2C[C@@H]1CC1NCCc2cc(OC)c(OC)cc21 (some centres not stated),38.3,-34.9,-12.4
CCC(C)[C@H]1O[C@]2(C=C[C@@H]1C)C[C@@H]1C[C@@H](C/C=C(\C)[C@@H](OC3C[C@H](OC)C(O[C@H]4C[C@H](OC)[C@@H](O)[C@H](C)O4)[C@H](C)O3)[C@@H](C)/C=C/C=C3\CO[C@@H]4[C@H](O)C(C)=C[C@@H](C(=O)O1)[C@]34O)O2 (some centres not stated) [ABAMECTIN (avermectin B1a shown)],-61.7,-8.1,-3.08
CC[C@@H](C(N)=O)N1CCCC1=O,17.7,2.24,0.38
O=C(CCCN1CCC2(CC1)C(=O)NCN2c1ccccc1)c1ccc(F)cc1 [spiperone],-3.55,-1.41,-0.995
O=C(CCCN1CCC(n2c(=O)[nH]c3ccccc32)CC1)c1ccc(F)cc1 [benperidol],-18.1,4.87,1.78
c1ccc(CCCN2CCN(CCOC(c3ccccc3)c3ccccc3)CC2)cc1,-28.8,-4.09,3.4
Clc1ccccc1C(c1ccccc1)(c1ccccc1)n1cccn1,-25.1,1.96,-1.69
Fc1ccc(C(OCCN2CCN(C/C=C/c3ccccc3)CC2)c2ccc(F)cc2)cc1,-25.2,4.29,8.18
C(=C\c1ccccc1)/CN1CCN(CCOC(c2ccccc2)c2ccccc2)CC1,-32.9,-4.14,0.86
COc1cc2c(c(OC)c1OC)-c1ccc(OC)c(=O)cc1[C@@H](NC(C)=O)CC2 [Colchicine],17.9 ± 34,-33.57 ± 0.13,-12.2 ± 0.36
Cc1cc(C(C#N)c2ccc(Cl)cc2)c(Cl)cc1NC(=O)c1cc(I)cc(I)c1O (configuration not stated),-5.04,-3.81,-0.555
N#Cc1cn([C@@H]2O[C@H](CO)[C@@H](O)[C@H]2O)c2ncnc(N)c12 [toyocamycin],44.4,-34.2,-12.9
COc1cc([C@@H]2c3cc4c(cc3[C@H](O)[C@H]3COC(=O)C23)OCO4)cc(OC)c1OC (some centres not stated) [Podofilox],49.2,-34,-12.1
O=C1/C(=C/c2ccccc2)C[C@@]2(O)C3Cc4ccc(O)c5c4[C@@]2(CCN3CC2CC2)[C@H]1O5,27.9,-34.5,-12.6
NCC1(CC(=O)O)CCCCC1,-1.54,-10.5,-0.56

SMILES,inhibition of IKZF1 HTRF signal [1] [%],relative growth in counter assay (HEK293FT dCK*-only) [%],relative growth recovery (HEK293FT dCK*-IKZF1) [%]
O=c1[nH]c2ccccc2n1C1CCN(CCCC(c2ccc(F)cc2)c2ccc(F)cc2)CC1,-18.9,3.23,5.47
C[C@@]12C(=O)OC(=O)[C@]1(C)[C@H]1CC[C@@H]2O1 [cantharidin],15.8,3.7,-4.16
c1ccc2c(c1)Nc1ccccc1S2,-13.2,-0.21,0.68
O=c1[nH]c2ccccc2n1CCCN1CCC(n2c(=O)[nH]c3cc(Cl)ccc32)CC1,4.83,-4.05,2.7
CCCCC1(C2CCCC2)Cc2cc(OCCCC(=O)O)c(Cl)c(Cl)c2C1=O (configuration not stated),-38.8,2.86,0.8
COc1ccc2c(c1)/C(=C/c1cnc[nH]1)C(=O)N2,-35.9,-21.6,-7.43
Oc1cc(Cl)ccc1Oc1ccc(Cl)cc1Cl,-23.1,-4.14,-0.94
CC(=O)OC[C@]12CCC(C)=C[C@H]1O[C@@H]1[C@H](O)[C@@H](OC(C)=O)[C@@]2(C)[C@@]12CO2 [Diacetoxyscirpenol],93.3,-34.2,-12.7
Oc1c(I)cc(I)cc1I,11,4.58,2.79
CC(Cc1ccccc1)NCCC(c1ccccc1)c1ccccc1 (configuration not stated) [prenylamine],-23.8,9.26,-0.73
CCCCCCC[n+]1ccc(-c2cc[n+](CCCCCCC)cc2)cc1,-27.9,-12.3,-3.88
CO[C@@]12C(=COC(N)=O)c3c(O)c(N)c(C)c(O)c3N1C[C@@H]1N[C@@H]12 [Mitomycin C],15.8,-25.9,-6.43
C[C@@H]1C[C@@H]([C@H](O)CC2CC(=O)NC(=O)C2)C(=O)[C@@H](C)C1,79.8,-33.1,-12
COC(=O)[C@@]12OC[C@]34[C@H]([C@@H](O)[C@@H]1O)[C@@]1(C)CC(=O)C(O)=C(C)[C@@H]1C[C@H]3OC(=O)[C@H](OC(=O)/C=C(\C)C(C)C)[C@@H]24 [Bruceantin],43.7,-34.9,-12.3
N=C(Nc1ccccc1)Nc1ccccc1 [diphenylguanidine],-55.9,-6.47,-1.17
Fc1ccc(C(OCCN2CCN(CCCc3ccccc3)CC2)c2ccc(F)cc2)cc1 [vanoxerine],-25.6,-32.4,-10.5
COc1cc([C@@H]2c3cc4c(cc3[C@H](O)[C@H]3COC(=O)[C@H]23)OCO4)cc(OC)c1OC,50,-33.7,-11.7
CC[C@@]1(C2O[C@@H](C3O[C@@](O)(CO)[C@H](C)C[C@@H]3C)C[C@@H]2C)CC[C@H]([C@]2(C)CC[C@]3(C[C@H](O)[C@@H](C)[C@@H]([C@@H](C)[C@@H](OC)[C@H](C)C(=O)O)O3)O2)O1 (some centres not stated),9.03,-4.55,-0.68
COc1cc2cc(c1Cl)N(C)C(=O)C[C@H](OC(=O)C(C)C)[C@]1(C)O[C@H]1[C@H](C)[C@@H]1C[C@@](O)(NC(=O)O1)[C@H](OC)/C=C/C=C(\C)C2 [Ansamitocin P-3],-18.7,-34.3,-12.4
